Only some compounds are listed: those with a hit (about 4.7% of all), similar ones and a draw of the others.
D1 potentiator: enhances dopamine response at the human D1 receptor; P21728; HEK293 TREx D1 cells, calcium flux, dopamine EC20 potentiation; potentiation, % at 10 µM; 360,000 compounds, 0.036% hits; AID 504651; in the data active = potentiation above about 30%; note: 0% is about no effect
D1 agonist: agonists of human D1 dopamine receptor. 360,000 compounds, 1% hits. HEK293 T-REx D1 cells, calcium flux, agonist mode. activation, % at 2 µM; in the data active = activation above about 30%; note: 0% is about no effect
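Agonism was scored from calcium flux recorded over 180 s (1 read/s) after pintool compound addition, following a 10-cycle baseline. Cells were inducible force-coupled HEK293 TREx D1, plated overnight at 30 C and loaded with no-wash calcium dye.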
D1 antag: antagonists of human D1 dopamine receptor; activity change, negative = inhibition, % at 10 µM; 360,000 compounds, 3.2% hits; P21728; HEK293 TREx D1 cells, calcium flux, dopamine EC80; hits give low values; in the data active = activity change below about -30%; note: % is set by controls: 0 for no effect and ±100 for the full control effect
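Calcium flux readout: force-coupled, inducible Hek293 Trex D1 line, cells induced overnight at 30 C with tetracycline, dye-loaded 30–90 min at RT. Antagonism scored against EC80 dopamine challenge given 180 s after compound.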
TRHR enhancer-1: allosterically enhances the human TRH receptor; TRHR cells, fluo-8 calcium fluorescence, EC20 TRH enhancement; P34981; enhancement, % at 2 µM; AID 493056; 360,000 compounds, 0.66% hits; in the data active = enhancement above about 30%; note: 0% is about no effect
Target sequence (P34981 whole entry, looked up): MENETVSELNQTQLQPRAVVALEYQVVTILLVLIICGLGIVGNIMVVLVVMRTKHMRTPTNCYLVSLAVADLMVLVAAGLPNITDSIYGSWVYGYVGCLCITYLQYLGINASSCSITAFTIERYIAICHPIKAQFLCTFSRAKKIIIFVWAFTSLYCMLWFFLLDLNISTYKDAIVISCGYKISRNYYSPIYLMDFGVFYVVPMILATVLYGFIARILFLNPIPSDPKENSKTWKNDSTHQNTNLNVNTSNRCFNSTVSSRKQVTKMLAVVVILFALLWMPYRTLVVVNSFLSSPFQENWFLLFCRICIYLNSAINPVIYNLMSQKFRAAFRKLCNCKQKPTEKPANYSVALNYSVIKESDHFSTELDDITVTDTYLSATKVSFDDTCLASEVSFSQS
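TRHR-expressing cells loaded with fluo-8 calcium dye were read kinetically (ex 480/em 530) during compound addition, then stimulated with an EC20 of TRH (10 nM final). Enhancement of the Gq-mediated intracellular calcium response was scored.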
TRHR agonist-1: activates the human TRH receptor. P34981. activation, % at 2 µM. AID 493084. TRHR cells, calcium flux fluo-8, FDSS agonist mode. 360,000 compounds, 0.18% hits; in the data active = activation above about 30%; note: 0% is about no effect
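Fluo-8-loaded TRHR cells; 10 s baseline, compound added, kinetic Ca2+ fluorescence read 1/s, agonist mode.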
TRHR enhancer-2: human TRH receptor allosteric enhancement confirmation; 970 tested, under 10 active; activity change, negative = inhibition, % at 46.1 µM; shares compounds with TRHR enhancer-1; TRH receptor cell assay, enhancer confirmation qHTS;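 note: compound effect scored on response to added TRH at EC20 of 10 nM; 0% is about no effect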
TRHR agonist-2: confirmation of human TRH receptor agonists; shares compounds with TRHR enhancer-1; TRHR-expressing cells, agonist activation read-out; Potency, µM (top dose mostly 46.1 µM), inactives show at the highest dose activation, hits mostly activators; 970 compounds, 8% hits; AID 493078; note: potency is the fitted concentration of half-maximal effect; 0% is about no effect; nearly all actives have a fitted effect of over 75% in size
* marks the source's active call; other numbers are inactive results; ? = inconclusive; nt = no result given. Unless noted, calls come from the whole dose curve; as a rule, active = well fitted curve in the direction sought with a large enough effect; inconclusive = small, poorly fitted or top-dose-only effect, or another doubt; inactive = no such curve, though single readings can be large; an effect the other way counts as inactive or inconclusive.

SMILES	D1 potentiator	D1 agonist	D1 antag	TRHR enhancer-1	TRHR agonist-1	TRHR enhancer-2	TRHR agonist-2
Cc1nnc(SCCC(=O)Nc2ccccc2Cl)o1	-10	2	-7	-4	0	nt	nt
CCc1ccc(N(CC)C(=O)c2cc3c(=O)oc4ccc(C)cc4c3s2)cc1	-4	2	8	0	0	nt	nt
O=C(NCCCN1CCOCC1)c1ccc(NS(=O)(=O)c2ccccc2)cc1	-1	1	-26	14	0	nt	nt
Cc1cc([N+](=O)[O-])ccc1NC(=O)CSc1nnc(C)n1C	1	4	28	-4	0	nt	nt
COc1ccc(N2C(=O)CC(Sc3nc(C)cc(C)c3C#N)C2=O)cc1 (stereo not drawn)	0	4	-5	41*	0	-4	1%
Cc1ccccc1OCC(O)CN1CCN(c2ccc(Cl)cc2)CC1 (stereo not drawn)	-12	5	-26	51*	1	4	0%
Cc1ccc(C)c(N2CCN(S(=O)(=O)c3ccc(C(=O)N(C)C)s3)CC2)c1	1	0	5	-7	-1	nt	nt
Cc1ccc(NC(=O)C2CC(=O)n3c(nc4ccccc43)N2)cc1Cl (stereo not drawn)	-8	3	26	45*	1	-2	2%
O=C(/C=C/c1ccco1)Nc1cccc(C(=O)Nc2ccccc2C(=O)O)c1	-1	1	-3	-3	-1	nt	nt
COc1ccc(NC(=O)c2cc(C3CC3)nc3c2c(C)nn3-c2ccccc2)cc1OC	-4	2	2	12	0	nt	nt
Cc1nc2ccc(C(=O)Nc3ccccc3Cl)cc2s1	-5	-1	-9	51*	-1	3	1%
CC(C)CC(=O)NC(=S)N1CCCCCC1	-6	-2	8	42*	0	?	0%
Cc1cccc(N2CCN(C(=O)NC3CCCCC3)CC2C)c1 (stereo not drawn)	2	3	-20	42*	0	-9	2%
CC(C)Oc1ccc(/C=C(/NC(=O)c2ccccc2)C(=O)NCCC(=O)O)cc1	-1	1	-16	47*	0	-2	0%
O=C(NCCOc1ccccc1)C1CCC(=O)N(C2CCCCCC2)C1 (stereo not drawn)	-2	11	-3	58*	0	4	-1%
CC(C)CC(=O)NC(Nc1ccccc1F)C(Cl)(Cl)Cl (stereo not drawn)	6	3	-3	11	2	nt	nt
C/C(=N/Nc1ccc([N+](=O)[O-])cc1)c1c[nH]c2ccccc12	-8	83*	-33*	0	35*	-4	?
Cc1ncoc1C(=O)N1CCCC(CCC(=O)NCc2ccc(F)c(F)c2)C1 (stereo not drawn)	-1	2	-4	-2	0	nt	nt
CCN1CCc2c(sc(-n3cccc3)c2C(C)NC(=O)Nc2ccc(Br)cc2)C1 (stereo not drawn)	-2	11	9	8	4	nt	nt
COc1ccc(NC(=O)CSc2nc(-c3cccc(C)c3)[nH]c2-c2ccccc2)cc1OC	-1	1	-3	-4	-1	nt	nt
COc1ccc(C(=O)Nc2ccccc2C(=O)NC(C(=O)NCc2ccco2)C(C)C)cc1 (stereo not drawn)	-2	1	-12	48*	0	0	0%
COc1ccc(N=C2O/C(=C/c3sc(=S)n(CC4CCCO4)c3O)N=C2C#N)cc1 (stereo not drawn)	11	3	2	43*	2	-3	4%
Cc1nn(CCCC(=O)Nc2ccccn2)c(C)c1[N+](=O)[O-]	0	2	17	47*	0	-4	1%
CC(C)NC(=O)/C(C#N)=C\c1ccc(N(C)C)o1	3	3	-5	2	-1	nt	nt
C=CCSC(=S)Nc1c(C)n(C)n(-c2ccccc2)c1=O	2	3	-1	5	1	nt	nt
O=[N+]([O-])c1ccc(N2N=C(c3ccco3)CC2c2ccccc2)cc1 (stereo not drawn)	-5	50*	1	-9	28	6	?
Cc1c(Cl)cccc1-n1ncc(C(=O)Nc2ccc(Br)cc2F)c1C1CCNCC1	2	12	10	-12	2	nt	nt
COc1ccc(CCNC(=O)CSc2nc(C)nc3c2c(=O)n(C)c(=O)n3C)cc1OC	-1	5	4	45*	0	-3	1%

Screening results: PubChem BioAssay, National Center for Advancing Translational Sciences (NCATS)
